Molecular target: Bromodomain-containing protein 4 (Homo sapiens) (UniProt O60885)
Settings: Compound concentration 20.0 uM, Protein concentration 2.0 uM, Result type QC Liability

Question: Which ΔTm does the source give for `COc1ccc(-n2nc(C(F)(F)F)cc2-c2ccc(Cl)cc2)cc1` here?
Answer: -1.21 °C

Question: With `C[C@H](CCC(=O)O)[C@H]1CC[C@H]2[C@@H]3[C@@H](O)C[C@@H]4C[C@H](O)CC[C@]4(C)[C@H]3CC[C@]12C` as the molecule, how does the ΔTm read?
Answer: -2.97 °C

Question: How did the ΔTm turn out when `COP(=O)(CCC(N)C(=O)O)Oc1cccc(CC(=O)O)c1` (stereo not given) was run?
Answer: -0.52 °C

Question: With `CS(=O)(=O)c1ccc(-c2cnc(N)c(C(=O)Nc3ccccc3)n2)cc1` as the molecule, how does the ΔTm read?
Answer: 0.79 °C

Question: `C[C@@H]1CC[C@@]2(OC1)O[C@H]1[C@@H](O)[C@H]3[C@@H]4CC[C@H]5C[C@@H](O[C@@H]6O[C@H](CO)[C@H](O[C@@H]7O[C@H](CO)C(O)[C@H](O[C@@H]8OC[C@@H](O)[C@H](O)[C@H]8O)[C@H]7O[C@@H]7O[C@H](CO)[C@H](O)[C@H](O[C@@H]8O[C@H](CO)[C@@H](O)[C@H](O)[C@H]8O)[C@H]7O)[C@H](O)[C@H]6O)[C@H](O)C[C@]5(C)[C@H]4CC[C@]3(C)[C@H]1[C@@H]2C` (stereo not given in full) was tested. Which ΔTm did it give?
Answer: -1.87 °C

Question: How did the ΔTm turn out when `OCC1OC(n2cnc3cc(Cl)c(Cl)cc32)C(O)C1O` (stereo not given) was run?
Answer: 0.7 °C

Question: `CN(C(=O)CCOCCOCCOCCOCCNc1cccc2c1C(=O)N(C1CCC(=O)NC1=O)C2=O)[C@H]1CC[C@@]2(C)[C@@H](CC[C@@H]3[C@@H]2CC[C@]2(C)[C@@H](c4ccc5ccncc5c4)CC[C@@H]32)C1` (stereo not given in full) was tested. Which ΔTm did it give?
Answer: -2.19 °C

Question: Which ΔTm does the source give for `COc1ccc(OC(=O)N(CC(=O)O)Cc2ccc(OCCc3nc(-c4ccccc4)oc3C)cc2)cc1` here?
Answer: -4.38 °C

Question: Which ΔTm does the source give for `CCN(CC)CCO[C@H]1CC[C@@]2(C)C(=CC[C@@H]3[C@@H]2CC[C@]2(C)C(=O)CC[C@@H]32)C1` here?
Answer: -1.53 °C

Question: How did the ΔTm turn out when `Cc1nnc2n1-c1sc(CCC(=O)N3CCOCC3)cc1C(c1ccccc1Cl)=NC2` was run?
Answer: -0.19 °C

Question: For `O=C(NCCN1CCC2(CC1)C(=O)NCN2c1cccc(F)c1)c1ccc2ccccc2c1`, which ΔTm is on record?
Answer: -0.54 °C

Question: `Cc1nnc2n1-c1sc3c(c1C(c1ccccc1Cl)=NC2)C[C@@H](C(=O)N1CCOCC1)C3` was tested. Which ΔTm did it give?
Answer: 1.2 °C

Question: Which ΔTm does the source give for `O=C1CCC(N2Cc3cc(CNC(=O)C(F)(F)c4ccc(Cl)cc4)ccc3C2=O)C(=O)N1` (stereo not given) here?
Answer: -1.23 °C

Question: How did the ΔTm turn out when `Cn1ncc(-c2nc(N[C@H]3CC[C@H](N)CC3)ncc2Cl)c1CC1CC1` was run?
Answer: -0.39 °C

Question: Which ΔTm does the source give for `Clc1ccccc1C(c1ccccc1)(c1ccccc1)n1cccn1` here?
Answer: -0.07 °C

Question: `CNc1nc(-c2cc(C(=O)N3CCN(Cc4ccc(Cl)cc4)CC3)c(Cl)cn2)cs1` was tested. Which ΔTm did it give?
Answer: 0.71 °C

Question: `CO[C@H](C)CN1CC[C@@]2(C)c3ccc(O)cc3C[C@@H]1C2(C)C` was tested. Which ΔTm did it give?
Answer: -0.17 °C

Question: With `N[C@H](C(=O)O)[C@@H]1CC(Cl)=NO1` as the molecule, how does the ΔTm read?
Answer: -0.13 °C

Question: For `C[C@H](CCC(=O)O)[C@H]1CC[C@H]2[C@@H]3CC[C@@H]4C[C@H](O)CC[C@]4(C)[C@H]3CC[C@]12C`, which ΔTm is on record?
Answer: -7.72 °C

Question: How did the ΔTm turn out when `C=CC(=O)N1CCC[C@@H](n2nc(-c3ccc(Oc4ccccc4)cc3)c3c(N)ncnc32)C1` was run?
Answer: -4.44 °C

Question: How did the ΔTm turn out when `C=C[C@@]12CCc3cc(O)ccc3[C@H]1CC[C@@]1(C)[C@H]2CC[C@@H]1O` was run?
Answer: 0.82 °C

Question: With `Cc1nnc2n1-c1sc3c(c1C(c1ccccc1Cl)=NC2)C[C@H](C(=O)N1CCOCC1)C3` as the molecule, how does the ΔTm read?
Answer: -0.46 °C

Question: For `Cc1cc(Cl)ccc1S(=O)(=O)NC[C@H]1C2CCC(CC2)[C@@H]1/C=C\CCCC(=O)O`, which ΔTm is on record?
Answer: -1.69 °C

Question: Which ΔTm does the source give for `COc1nc2ccc([C@@](O)(c3ccc(Cl)cc3)c3cncn3C)cc2c(Cl)c1Cc1ccc(-n2cccn2)cc1` here?
Answer: -0.83 °C

Question: Which ΔTm does the source give for `CCC(=O)O[C@@H](OP(=O)(CCCCc1ccccc1)CC(=O)N1C[C@H](C2CCCCC2)C[C@H]1C(=O)O)C(C)C` (stereo not given in full) here?
Answer: -0.8 °C

Question: For `CC[C@H]1[C@@H](O)[C@@H]2[C@H](CC[C@]3(C)[C@@H]([C@H](C)CCC(=O)O)CC[C@@H]23)[C@@]2(C)CC[C@@H](O)C[C@@H]12`, which ΔTm is on record?
Answer: -3.05 °C

Question: For `CCCn1cc(-c2cc(C3C(=O)N(CC)c4ccc(C(F)(F)F)cc4N(c4ccccc4)C3=O)cc(OC)c2O)cn1` (stereo not given), which ΔTm is on record?
Answer: 1.56 °C

Question: For `CO[C@H](C)CN1CC[C@]2(C)c3cccc(O)c3C[C@H]1C2(C)C`, which ΔTm is on record?
Answer: -1.2 °C

Question: With `CCN1C(=O)C(c2cccc(C(=O)O)c2)C(=O)N(c2ccccc2)c2cc(C(F)(F)F)ccc21` (stereo not given) as the molecule, how does the ΔTm read?
Answer: -0.84 °C

Question: For `CNC(=O)c1cc(C(=O)NC2CC2)cn(Cc2ccccc2)c1=O`, which ΔTm is on record?
Answer: -1.08 °C

Question: For `C[C@@H](CN1CC[C@@]2(C)c3cccc(O)c3C[C@@H]1C2(C)C)OCc1ccccc1`, which ΔTm is on record?
Answer: -0.17 °C

Question: How did the ΔTm turn out when `C=CC(=O)Nc1ccc2[nH]c(=O)n(C3CCN(Cc4ccc(-c5ccc6c(c5)NC(=O)CO6)cc4)CC3)c2c1` was run?
Answer: 0.27 °C

Question: With `CO[C@@H](C)CN1CC[C@]2(C)c3cc(O)ccc3C[C@H]1C2(C)C` as the molecule, how does the ΔTm read?
Answer: -1.9 °C

Question: How did the ΔTm turn out when `CCOP(=O)(OCC)C(=Cc1cc(C(C)(C)C)c(O)c(C(C)(C)C)c1)P(=O)(OCC)OCC` was run?
Answer: -3.19 °C

Question: With `Cc1ccc2c(N)c(C(=O)NC3CCc4cc(N5CC6CCC(C5)N6)ccc4C3)sc2n1` (stereo not given) as the molecule, how does the ΔTm read?
Answer: -0.53 °C

Question: `C[C@@H](CO)CCC[C@@H](C)[C@H]1CC[C@H]2[C@@H]3CC=C4C[C@@H](O)CC[C@]4(C)[C@H]3CC[C@]12C` was tested. Which ΔTm did it give?
Answer: -3.47 °C

Question: `C=CC(=O)Nc1cc(-c2nn(C3CCC(N4CCN(C(C)=O)CC4)CC3)c3ncnc(N)c23)ccc1Oc1ccccc1` (stereo not given) was tested. Which ΔTm did it give?
Answer: -0.22 °C

Question: For `Cc1nnc2n1-c1sc3c(c1C(c1ccccc1Cl)=NC2)CC(C(=O)N1CCOCC1)C3` (stereo not given), which ΔTm is on record?
Answer: 0.62 °C

Question: With `CN1CCN(C(=O)Cc2ccc(N/C(=C3\C(=O)Nc4cc(Cl)ccc43)c3ccccc3)cc2)CC1` as the molecule, how does the ΔTm read?
Answer: -3.18 °C

Question: Which ΔTm does the source give for `C[C@]12CC[C@@H]3c4ccc(C(N)=O)cc4CC[C@H]3[C@@H]1CC=C2c1cncc(F)c1` here?
Answer: 0 °C

From ChEMBL document CHEMBL5308504, “Tm Shift (DSF) assay results for EUbOPEN Chemogenomics Library” (2023)
